Measurements published in PubChem BioAssay (Tox21).
Inconclusive results are not listed. Entries that show only a call come without a potency. Calls of active or inactive are those of the source. Calls follow the shape of the full dose curve.

What follows are compounds tested against Beta-2 adrenergic receptor (Homo sapiens) (UniProt P07550) (assay: Adrenergic beta2 receptor (ADRB2) small molecule agonists, cell-based qHTS assay (AID 1963593)). Settings: CHO-ADRB2 cells, cAMP HTRF, 30 min; series mostly up to 92.4 µM.
Sequence of Beta-2 adrenergic receptor (Homo sapiens) (P07550 whole entry, looked up): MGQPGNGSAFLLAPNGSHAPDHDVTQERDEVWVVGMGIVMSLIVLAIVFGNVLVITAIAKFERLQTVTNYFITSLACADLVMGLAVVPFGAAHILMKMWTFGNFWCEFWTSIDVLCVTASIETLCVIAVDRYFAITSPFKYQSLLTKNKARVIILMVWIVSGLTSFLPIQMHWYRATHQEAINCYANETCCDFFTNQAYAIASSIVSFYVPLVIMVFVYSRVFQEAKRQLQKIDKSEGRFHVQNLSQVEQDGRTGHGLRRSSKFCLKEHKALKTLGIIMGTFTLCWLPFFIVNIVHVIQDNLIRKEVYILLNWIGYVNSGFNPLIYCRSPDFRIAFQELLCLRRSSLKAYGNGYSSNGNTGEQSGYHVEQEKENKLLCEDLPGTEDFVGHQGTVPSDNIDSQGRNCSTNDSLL
From the text: National Center for Advancing Translational Sciences [NCATS]
Division of Preclinical Innovation [DPI]
U.S. Environmental Protection Agency [EPA]
National Institutes of Environmental Health Sciences [NIEHS]
National Toxicology Program [NTP]
U.S. Food and Drug Administration [FDA]
Beta adrenergic receptors (Beta-ARs) belong to the G-protein coupled receptor (GPCR) superfamily, includes three subtypes - beta1, beta2, and beta3. Beta1-AR is the predominant receptor subtype expressed in the heart, and beta2-AR is expressed in the kidney, lung, blood vessel and in the heart, and beta3 is found in the adipocytes. Beta1 and 2 ARs couple to Gs protein and elevate cyclic adenosine mono phosphate (cAMP), which activates protein kinase A and leads to the downstream signaling responsible for the physiological actions. Beta-AR agonists or antagonists are the most prescribed therapeutic agents for heart failure and asthma, and these were one of the first target receptors for the rational drug design. Tox21 10K compound library was screened using the cAMP-Gs dynamic assay (Cisbio Bioassays, Shelton, CT) to identify agonists/antagonists of the Gs-coupled human adrenergic, beta2 receptor (ADRB2) in the CHO-ADRB2 cell line (Codex BioSolutions, Inc. Gaithersburg, MD), which stably over-expresses ADRB2. The principle of cAMP-Gs dynamic assay is based on HTRF technology, which facilitates the fluorescence resonance energy transfer (FRET) between donor Europium cryptate and acceptor d2-labeled cAMP. The cAMP generated within cells competes with the red acceptor, d2-labled cAMP, for binding to the monoclonal anti-cAMP-cryptate (Europium donor). An increase in intracellular cAMP leads to the disruption of FRET signal, and the signal is inversely proportional to the cAMP concentration. Isoproterenol HCl (Sigma-Aldrich, St. Louis, MO) was used as a positive control in the screening.
Tox21 Assay Protocol Summary:
CHO-ADRB2 cells were dispensed at 1,000/well in 4uL assay medium into white/solid 1536-well plates (Greiner Bio-One North America Inc., Monroe, NC) using a Multidrop Combi dispenser (ThermoFisher Scientific, Waltham, MA). The assay plates were incubated at 37C and 5% CO2 for an overnight (18-20hr). Then positive control and test compounds dissolved in DMSO were transferred to the assay plates at 23nL using a Pintool station (Wako, San Diego, CA). Following the compound and positive control transfer, 1uL stimulation mix containing 100uM IBMX and 25uM Ro-20-1724 was added to each well of the assay plates using BioRAPTR Flying Reagent Dispenser (FRD, Beckman Coulter, Brea, CA). The assay plates were incubated at room temperature for 0.5hr. Then 2.5ul each d2-labled cAMP and anti-cAMP-cryptate solutions were added separately to each well of the assay plates using an FRD and the assay plates were incubated at room temperature for 1hr.
In the case of `O=S(=O)(O)c1cccc(S(=O)(=O)O)c1`, the Potency is reported as “inactive”.
In the case of `CCCCCCCCCCCCCCCC`, the Potency is reported as “inactive”.
For `OC1CCCC1`, the Potency was “inactive”.
With `CC(C)(C)c1cc(Cc2cc(C(C)(C)C)c(O)c(C(C)(C)C)c2)cc(C(C)(C)C)c1O` the Potency was “inactive”.
For `O=C(OC(=O)c1ccccc1)c1ccccc1`, the Potency was “inactive”.
For `Nc1c(NC/C=C\COc2cc(CN3CCCCC3)ccn2)c(=O)c1=O`, the activation was -3.93% [at 19 µM] (inactive).
For `CCOC(=O)c1ccc(C)cc1`, the Potency was “inactive”.
In the case of `Nc1ncnc2c1ncn2[C@@H]1O[C@H](COP(=O)(O)O)[C@@H](O)[C@H]1O`, the Potency is reported as “inactive”.
In the case of `O=C1OC(=O)c2ccc3c4c(ccc1c24)C(=O)OC3=O`, the Potency is reported as “inactive”.
For `OCC(CO)N[C@H]1C[C@](O)(CO)[C@@H](O)[C@H](O)[C@H]1O`, the Potency was “inactive”.
With `OCC1(CO)COCOC1` the Potency was “inactive”.
With `CCOC(=S)SSC(=S)OCC` the Potency was “inactive”.
In the case of `CCCC(C)CCC(C)=O` (stereo not given), the Potency is reported as “inactive”.
`O=Cc1cccc([N+](=O)[O-])c1` was tested, and the Potency was “inactive”.
In the case of `CCCCCCS`, the Potency is reported as “inactive”.
For `CCCCCCN`, the Potency was “inactive”.
`CC(=O)N1C[C@H](O)C[C@H]1C(=O)O` was tested, and the Potency was “inactive”.
For `Clc1ccccc1C(c1ccccc1)(c1ccccc1)n1ccnc1`, the Potency was “inactive”.
For `CCCCCCCCCCCCOCCO`, the Potency was “inactive”.
For `CN(C)c1cccc(O)c1`, the Potency was “inactive”.
With `CN(C)/N=N/c1nc[nH]c1C(N)=O` the Potency was “inactive”.
With `Cn1sccc1=O` the Potency was “inactive”.
`CCC(=O)OC/C=C(\C)CCC=C(C)C` was tested, and the Potency was “inactive”.
With `CC(=O)[C@@]1(O)CC[C@H]2[C@@H]3CCC4=CC(=O)CC[C@]4(C)[C@H]3CC[C@@]21C` the Potency was “inactive”.
`CCCCCCc1ccc(-c2ccc(C#N)cc2)cc1` was tested, and the Potency was “inactive”.
`CC(C)=CCCC(C)CC=O` (stereo not given) was tested, and the Potency was “inactive”.
In the case of `CC(S)C(=O)NCC(=O)O` (stereo not given), the Potency is reported as “inactive”.
`NNC(=O)c1cccc(C(=O)NN)c1` was tested, and the Potency was “inactive”.
For `C[C@@H]1CCC[C@H](C)N1CCCC(O)(c1ccccc1)c1ccccn1` (stereo not given in full), the Potency was “inactive”.
`O=c1[nH]c(=O)n([C@H]2CCCO2)cc1F` was tested, and the Potency was “inactive”.
For `CC(C)(C)OC(=O)c1cccc(N)c1`, the Potency was “inactive”.
With `Cc1ccc(CO)cc1` the Potency was “inactive”.
`CCN(CC)S(=O)(=O)c1ccc(C(=O)O)cc1` was tested, and the Potency was “inactive”.
In the case of `COCCCC/C(=N\OCCN)c1ccc(C(F)(F)F)cc1`, the Potency is reported as “inactive”.
In the case of `C=CCCCCCCCCCCC`, the activation is reported as -13.4% [at 8.39 µM] (inactive).
`C#CC(O)CCC` (stereo not given) was tested, and the Potency was “inactive”.
For `CCCC[C@H]1CN(CC2CCOCC2)C(=O)OC12CCN(C1(C)CCN(C(=O)c3c(C)ncnc3C)CC1)CC2`, the Potency was “inactive”.
With `CCOC(=O)c1cc(=O)c2c(OCC(COc3cccc4oc(C(=O)OCC)cc(=O)c34)OC(=O)[C@@H](N)CCCCN)cccc2o1` the Potency was “inactive”.
`C1=COCCC1` was tested, and the Potency was “inactive”.
`CC1C(C)(C)C2=C(C(=O)CCC2)C1(C)C` (stereo not given) was tested, and the Potency was “inactive”.
